A selection: hits, their analogues and other compounds. The true share with any hit is near 2.1%.
PAX8 reporter: PAX8 transcriptional activity inhibition; RMG-I TPO-luciferase reporter, SteadyGlo, 24 h; inhibition, % at 12.6 µM; 360,000 tested, 1.2% active; AID 652154;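 active = mean replicate inhibition at least 60% with every replicate also reaching 60%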;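 also: luciferase light reporting Pax8 driven TPO promoter activity; plate controls were median of neutral control wells for no effect and mitoxantrone controls for full effect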
Shn3 inh set2: reduces Shn3 3'UTR luciferase signal in osteoblasts; Clone20 osteoblast Shn3 3'UTR firefly luciferase, 24 h; 360,000 tested, 0.52% active; inhibition, % at 12.5 µM;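 active = mean inhibition of at least 75% with every replicate also reaching 75%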;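 also: 0% = median of neutral control wells and 100% = pilot-screen positive control compound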
LMP1 NFkB inh: reduces LMP1-driven NF-kappaB luciferase signal; AID 504558; 350,000 tested, 0.69% active; inhibition, % at 12.5 µM; LMP1-induced NF-kappaB luciferase reporter cells, luminescence; in the data active = inhibition above about 41%;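 also: 0% = neutral control wells and 100% = reference inhibitor control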
aSyn 5UTR inh: 5' untranslated region of α-synuclein, MLPCN primary screen; alpha-synuclein 5'UTR reporter, inhibitor activity; inhibition, % (tested at 7.5 µM); 300,000 tested, 0.82% active; in the data active = inhibition above about 60%;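 also: H4 neuroglioblastoma cells stably carrying SNCA 5'UTR luciferase fusion; 0% = DMSO wells and 100% = positive control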
MITF TRPM1 inh: inhibitors of MITF-driven TRPM1 promoter in melanoma cells | SK-MEL-5 TRPM1 promoter luciferase, 24 h | inhibition, % at 12.5 µM | 330,000 tested, 0.83% active;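 active = mean inhibition across replicates of 60% or more, whatever share of single replicates reaches that level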
* = called active by the depositor; u = inconclusive; x = no result shown; ! = not confirmed by another sample.

SMILES	PAX8 reporter	Shn3 inh set2	LMP1 NFkB inh	aSyn 5UTR inh	MITF TRPM1 inh
Cc1cccc(N2CCN(C(=O)CSc3ccc4c(c3)OCCO4)CC2)c1C	0	22	8	x	-9
CN(C)c1ccc(CCc2ccc(N)cc2)cc1	-13	32	13	84*	43
CCCCCc1cc(=O)oc2c(C(CCN3CCCC3)c3ccc(N(C)C)cc3)c(OC)cc(OC)c12 (configuration not stated)	20	-28	2	20	79*
CCCCN(C=O)c1c(CC)nc2ccc(C(=O)N(CC)CCN(C)C)cn12	-4	-22	x	x	x
O=C1C=C(c2c(O)ccc3ccccc23)c2ccccc2C1=O	83*	96*	12	x	u
COc1ccccc1-c1ccc(OCCCN2CCC(C(O)(c3ccccc3)c3ccccc3)CC2)cc1	96*	x	x	x	x
Cc1ccc(S(=O)(=O)Nc2ccc3c(c2)C(=O)N([C@@H](C)CO)C[C@@H](C)[C@@H](CN(C)Cc2ccc(Cl)c(Cl)c2)OCCCC[C@@H](C)O3)cc1	96*	x	x	x	x
CSc1cccc(CN2CCC(n3nccc3NC(=O)C3CC3)CC2)c1	2	3	56*	11	4
COc1ccc(NC(=O)N(CCN2CCCC2)Cc2cc3cc(OC)c(OC)cc3[nH]c2=O)cc1	x	3	44*	-7	-13
Cc1cccc(N2CCN(C(=O)c3ccc(CS(=O)(=O)c4ccccc4C)o3)CC2C)c1 (configuration not stated)	60	18	8	97*	30
O=C1NC(=S)N/C1=C/C=C/c1ccccc1	-57	-27	-4	-92	-17
C[C@@H]1CN([C@@H](C)CO)C(=O)c2cc(NC(=O)Cc3ccccc3)ccc2O[C@@H](C)CCCCO[C@H]1CN(C)Cc1ccc(C(F)(F)F)cc1	76*	x	x	x	x
Nc1ccc(-c2cnc(N)c(C(=O)c3cccnc3)n2)cn1	x	20	67*	x	36
COc1ccc2cc1Oc1ccc(cc1)C[C@H]1c3c(cc(OC)c4c3Oc3c(ccc5c3[C@H](C2)N(C)CC5)O4)CCN1C	x	-33	-15	x	91*
COc1ccc(S(=O)(=O)NCCN2CCOCC2)c2ccccc12	x	5	-1	-7	-4
CC(=O)Nc1cnc(-c2ccccc2C(F)(F)F)cn1	-16	5	x	x	x
C[C@@H]1CN([C@H](C)CO)C(=O)c2cc(N(C)C)ccc2O[C@@H](C)CCCCO[C@H]1CN(C)S(=O)(=O)c1ccc(Cl)cc1	55	x	x	x	x
Cc1ccc2nc(CCc3ccc(N)cc3)[nH]c2c1	-94	-29	-16	-136	-25
Cc1ccc(-c2cc(=O)c3cc(F)ccc3[nH]2)cc1	-29	7	-9	-41	-17
COc1ccc(C(C)(C)C)cc1NC(=O)C1=CC=CN2CCS(=O)(=O)N=C12	-2	-27	-5	x	7
O=C(/C=C/c1ccccc1O)c1ccccc1	-78	-23	-3	x	-16
CC(=NNC(=S)N1CC2CCC(CC2)C1)c1cccc(C)n1	-1	81*	79*	x	44
CN[C@H]1CCc2cc(OC)c(OC)c(OC)c2-c2ccc(N(C)CC(OC)OC)c(=O)cc21	u	19	1	70*	24
C[C@H]1CCCCO[C@H](CN(C)S(=O)(=O)c2ccc(Cl)cc2)[C@@H](C)CN([C@@H](C)CO)C(=O)c2cc(NS(=O)(=O)c3ccccc3)ccc2O1	74*	x	x	x	x
CCC(=O)NC(C)c1nc2ccccc2n1C (configuration not stated)	-6	1	-2	-6	0
SMILES	PAX8 reporter	Shn3 inh set2	LMP1 NFkB inh	aSyn 5UTR inh	MITF TRPM1 inh
Clc1ccc2c(c1)C(C1=NCCN1)c1ccccc1CS2 (configuration not stated)	20	21	26	79*	10
CC(Sc1nc2ccc(C(=O)c3ccccc3)cc2[nH]1)C(=O)O (configuration not stated)	-18	3	-2	-4	9
CCC(C)Nc1nc(N)c([N+](=O)[O-])c(Nc2cc(OC)ccc2OC)n1 (configuration not stated)	24	5	-8	97*	5
ClC(Cl)(Cl)c1nc2ccccc2n2nncc12	86*	8	-1	29	39
CCN1CCN(Cc2ccc(NC(=O)c3ccc(C)c(NC(=O)c4nccn4C)c3)cc2C(F)(F)F)CC1	7	16	47*	53	4
O=C(N/N=C/c1ccccc1)c1[nH]c2ccc(Br)cc2c1-c1ccccc1	13	-2	13	9	74*
C[C@@H]1CN([C@H](C)CO)C(=O)c2cc(C3=CCCCC3)cnc2O[C@H]1CN(C)Cc1ccc(C(=O)O)cc1	-28	x	x	x	x
Cc1cnc(NC(=O)CCNC(=O)c2ccccc2Cl)s1	-1	-13	2	-16	-2
O=C(N/N=C/c1cc(O)ccc1Br)c1cccnc1	72*	71	19	33	45
COc1ccc(S(=O)(=O)Nc2ccc3c(c2)C(=O)N([C@H](C)CO)C[C@H](C)[C@H](CN(C)S(=O)(=O)c2ccc(F)cc2)OCCCC[C@H](C)O3)cc1	77*	x	x	x	x
C=C1C(=O)CC2=C1[C@](Cc1ccc(F)cc1)(C(=O)OC)N(C(=O)c1ccccc1)C2	11	x	x	x	x
O=C(c1cc(-c2ccccn2)nc2ccc(Br)cc12)N1CCc2ccccc2C1	x	x	x	-22	x
COc1cc(/C=C2\CC(C(C)(C)C)C/C(=C\c3cc(OC)c(OC)c(OC)c3)C2=O)cc(OC)c1OC (configuration not stated)	8	u	u	80*	84*
Cc1ccccc1CSc1nnc([C@@H]2CCCN2)o1	-42	-25	53*	-19	-4
O=C(Nc1c(Cl)ccc2nsnc12)c1ccc([N+](=O)[O-])o1	42	76	-31	-203	89*
CNC(CC(=O)c1ccc([N+](=O)[O-])cc1)C(Cl)(Cl)Cl (configuration not stated)	x	38	21	x	90*
Oc1c(N=NC(=S)Nc2ccccc2F)c2ccccc2n1Cc1ccccc1Cl	23	28	u	87*	10
NC(N)=NC(N)=Nc1cccc(Cl)c1	0	14	5	-3	-4
O=C(Nc1ccc(F)cc1)N1C[C@@H]2N[C@H](C1)C2c1ccc(-c2ccccc2F)cc1 (some centres not stated)	108*!	x	x	x	x
COc1ccccc1OCCC(=O)OCC(=O)NCc1ccc(F)cc1	-5	-19	69*	x	-3
CCN(CC)C(=O)Cn1c(=O)n(-c2ccccc2)c(=O)c2sccc21	5	x	-1	-7	-8
CCOC(=O)c1cn2nc(N3CCCCC3)ccc2n1	41	30	59*	21	16

High-throughput results from PubChem BioAssay.
